Data published in PubChem BioAssay (EPA / NIEHS).
Activity calls are given as the source filed them. Rule for the calls: active = hit-call score of the fitted dose curve at least 0.9, where 1 is the maximum; inactive = score below 0.9.

read-out: Tumor necrosis factor (Homo sapiens) (UniProt P01375); assay: BSK_BT_xTNFa: BioMAP Diversity Plus: BT Assay for Tumor necrosis factor alpha (TNF-alpha) Biomarker Activity (AID 2284230); conditions: primary human B cells with PBMC
In short: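 Read-out: Luminex xMAP quantitation of secreted TNF-alpha from a B cell/PBMC co-culture 24 h after compound addition. Signal analysed relative to DMSO vehicle, positive fitting direction.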

Sequence of Tumor necrosis factor (Homo sapiens) (P01375 whole entry, looked up): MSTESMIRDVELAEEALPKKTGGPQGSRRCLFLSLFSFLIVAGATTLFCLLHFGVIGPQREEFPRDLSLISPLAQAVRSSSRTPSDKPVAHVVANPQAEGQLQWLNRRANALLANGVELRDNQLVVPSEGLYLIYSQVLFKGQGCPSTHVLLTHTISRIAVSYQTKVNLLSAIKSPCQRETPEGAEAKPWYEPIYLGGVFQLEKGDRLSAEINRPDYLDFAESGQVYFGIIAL

Row | SMILES | AC50 | outcome
1 | O=C1C(Cl)=C(Cl)C(=O)C(Cl)=C1Cl | 20 µM (active) | 
2 | CC(C)(c1cc(Cl)c(O)c(Cl)c1)c1cc(Cl)c(O)c(Cl)c1 |  | inactive
3 | COCC(=O)N(c1c(C)cccc1C)N1CCOC1=O |  | inactive
4 | CC(C)CCCCCCCOP(=O)(Oc1ccccc1)Oc1ccccc1 | 31.3 µM (active) | 
5 | C=CCN(CC=C)C(=O)C(Cl)Cl |  | inactive
6 | c1ccc(Nc2ccc3ccccc3c2)cc1 | 20 µM (active) | 
7 | Cc1ccc(OP(=O)(Oc2ccc(C)cc2)Oc2ccc(C)cc2)cc1 (tested in a mixture with another compound) |  | inactive
8 | O=S(=O)(c1ccccc1)c1ccccc1 |  | inactive
9 | CC(=O)/C=C/c1ccccc1 | 20 µM (active) | 

read-out: Vascular cell adhesion molecule 1 (VCAM1), VCAM1 (gene 7412); assay: BSK_MyoF_VCAM1: BioMAP Diversity Plus: MyoF Assay for Vascular cell adhesion molecule 1 (VCAM1) Biomarker Activity (AID 2284231); conditions: primary human lung fibroblasts
In short: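 Steps: fibroblasts from human lung exposed to compound; biomarker quantified by ELISA at 24 h; values analysed for upward change over the DMSO baseline.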

Row | SMILES | AC50 | outcome
10 | O=C1C(Cl)=C(Cl)C(=O)C(Cl)=C1Cl | 20.5 µM (active) | 
11 | COCC(=O)N(c1c(C)cccc1C)N1CCOC1=O |  | inactive
12 | CC(C)CCCCCCCOP(=O)(Oc1ccccc1)Oc1ccccc1 | 8.84 µM (active) | 
13 | C=CCN(CC=C)C(=O)C(Cl)Cl |  | inactive
14 | c1ccc(Nc2ccc3ccccc3c2)cc1 | 31.2 µM (active) | 
15 | Cc1ccc(OP(=O)(Oc2ccc(C)cc2)Oc2ccc(C)cc2)cc1 (tested in a mixture with another compound) |  | inactive
16 | O=S(=O)(c1ccccc1)c1ccccc1 |  | inactive
17 | CC(=O)/C=C/c1ccccc1 |  | inactive

read-out: Collagen I, COL1A1 (gene 1277); assay: BSK_MyoF_CollagenI: BioMAP Diversity Plus: MyoF Assay for Collagen I Biomarker Activity (AID 2284238); conditions: primary human lung fibroblasts
In short: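 Multiplexed primary human lung fibroblast system; Collagen I measured by ELISA at 24 h post-dose. Increases are referenced to DMSO.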

Row | SMILES | AC50 | outcome
18 | O=C1C(Cl)=C(Cl)C(=O)C(Cl)=C1Cl | 16.6 µM (active) | 
19 | CC(C)(c1cc(Cl)c(O)c(Cl)c1)c1cc(Cl)c(O)c(Cl)c1 | 5.31 µM (active) | 
20 | COCC(=O)N(c1c(C)cccc1C)N1CCOC1=O |  | inactive
21 | CC(C)CCCCCCCOP(=O)(Oc1ccccc1)Oc1ccccc1 | 8.57 µM (active) | 
22 | C=CCN(CC=C)C(=O)C(Cl)Cl |  | inactive
23 | c1ccc(Nc2ccc3ccccc3c2)cc1 | 31 µM (active) | 
24 | Cc1ccc(OP(=O)(Oc2ccc(C)cc2)Oc2ccc(C)cc2)cc1 (tested in a mixture with another compound) | 32.6 µM (active) | 
25 | O=S(=O)(c1ccccc1)c1ccccc1 |  | inactive
26 | CC(=O)/C=C/c1ccccc1 |  | inactive

read-out: Collagen III, COL3A1 (gene 1281); assay: BSK_MyoF_CollagenIII: BioMAP Diversity Plus: MyoF Assay for Collagen III Biomarker Activity (AID 2284239); conditions: primary human lung fibroblasts
In short: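 Compounds are added to primary human lung fibroblasts and left for 24 hours. Collagen III is then quantified by ELISA. Analysis takes DMSO as baseline and fits increases in signal.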

Row | SMILES | AC50 | outcome
27 | O=C1C(Cl)=C(Cl)C(=O)C(Cl)=C1Cl | 14.4 µM (active) | 
28 | CC(C)(c1cc(Cl)c(O)c(Cl)c1)c1cc(Cl)c(O)c(Cl)c1 | 9.8 µM (active) | 
29 | COCC(=O)N(c1c(C)cccc1C)N1CCOC1=O |  | inactive
30 | CC(C)CCCCCCCOP(=O)(Oc1ccccc1)Oc1ccccc1 | 8.98 µM (active) | 
31 | C=CCN(CC=C)C(=O)C(Cl)Cl |  | inactive
32 | c1ccc(Nc2ccc3ccccc3c2)cc1 | 20 µM (active) | 
33 | Cc1ccc(OP(=O)(Oc2ccc(C)cc2)Oc2ccc(C)cc2)cc1 (tested in a mixture with another compound) |  | inactive
34 | O=S(=O)(c1ccccc1)c1ccccc1 |  | inactive
35 | CC(=O)/C=C/c1ccccc1 |  | inactive

read-out: Interleukin 17F (IL17F), IL17F (gene 112744); assay: BSK_BT_xIL17F: BioMAP Diversity Plus: BT Assay for Interleukin 17F (IL17F) Biomarker Activity (AID 2284243); conditions: primary human B cells with PBMC
In short: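 Measures secreted IL-17F from a human B cell plus PBMC co-culture at 24 h post-dose by Luminex xMAP, with DMSO defining baseline activity.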

Row | SMILES | AC50 | outcome
36 | O=C1C(Cl)=C(Cl)C(=O)C(Cl)=C1Cl | 28.8 µM (active) | 
37 | CC(C)(c1cc(Cl)c(O)c(Cl)c1)c1cc(Cl)c(O)c(Cl)c1 |  | inactive
38 | COCC(=O)N(c1c(C)cccc1C)N1CCOC1=O |  | inactive
39 | CC(C)CCCCCCCOP(=O)(Oc1ccccc1)Oc1ccccc1 | 25.5 µM (active) | 
40 | C=CCN(CC=C)C(=O)C(Cl)Cl |  | inactive
41 | c1ccc(Nc2ccc3ccccc3c2)cc1 | 30.8 µM (active) | 
42 | Cc1ccc(OP(=O)(Oc2ccc(C)cc2)Oc2ccc(C)cc2)cc1 (tested in a mixture with another compound) | 24.6 µM (active) | 
43 | O=S(=O)(c1ccccc1)c1ccccc1 |  | inactive
44 | CC(=O)/C=C/c1ccccc1 | 20 µM (active) | 

read-out: Actin alpha 1 (ACTA1), ACTA1 (gene 58); assay: BSK_MyoF_ACTA1: BioMAP Diversity Plus: MyoF Assay for Actin alpha 1 (ACTA1) Biomarker Activity (AID 2284244); conditions: primary human lung fibroblasts
In short: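 Lung fibroblasts, human primary, 24 h compound exposure → a-SMA ELISA. Positive-direction fit vs DMSO control.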

Row | SMILES | AC50 | outcome
45 | O=C1C(Cl)=C(Cl)C(=O)C(Cl)=C1Cl | 23.8 µM (active) | 
46 | CC(C)(c1cc(Cl)c(O)c(Cl)c1)c1cc(Cl)c(O)c(Cl)c1 | 6.18 µM (active) | 
47 | COCC(=O)N(c1c(C)cccc1C)N1CCOC1=O |  | inactive
48 | CC(C)CCCCCCCOP(=O)(Oc1ccccc1)Oc1ccccc1 | 8.22 µM (active) | 
49 | C=CCN(CC=C)C(=O)C(Cl)Cl |  | inactive
50 | c1ccc(Nc2ccc3ccccc3c2)cc1 | 29 µM (active) | 
51 | Cc1ccc(OP(=O)(Oc2ccc(C)cc2)Oc2ccc(C)cc2)cc1 (tested in a mixture with another compound) | 26.4 µM (active) | 
52 | O=S(=O)(c1ccccc1)c1ccccc1 |  | inactive
53 | CC(=O)/C=C/c1ccccc1 |  | inactive

read-out: Interleukin 2 (IL2), IL2 (gene 3558); assay: BSK_BT_xIL2: BioMAP Diversity Plus: BT Assay for Interleukin 2 (IL2) Biomarker Activity (AID 2284245); conditions: primary human B cells with PBMC
In short: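 B cell + PBMC co-culture (human primary), compound added, 24 h incubation; secreted IL-2 measured multiplexed on Luminex xMAP; gain-of-signal fit vs DMSO.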

Row | SMILES | AC50 | outcome
54 | O=C1C(Cl)=C(Cl)C(=O)C(Cl)=C1Cl | 29.3 µM (active) | 
55 | CC(C)(c1cc(Cl)c(O)c(Cl)c1)c1cc(Cl)c(O)c(Cl)c1 |  | inactive
56 | COCC(=O)N(c1c(C)cccc1C)N1CCOC1=O |  | inactive
57 | CC(C)CCCCCCCOP(=O)(Oc1ccccc1)Oc1ccccc1 | 26.4 µM (active) | 
58 | C=CCN(CC=C)C(=O)C(Cl)Cl |  | inactive
59 | c1ccc(Nc2ccc3ccccc3c2)cc1 | 20 µM (active) | 
60 | Cc1ccc(OP(=O)(Oc2ccc(C)cc2)Oc2ccc(C)cc2)cc1 (tested in a mixture with another compound) | 20 µM (active) | 
61 | O=S(=O)(c1ccccc1)c1ccccc1 |  | inactive
62 | CC(=O)/C=C/c1ccccc1 | 20 µM (active) | 
